From PubChem BioAssay (NCATS)
Inconclusive results are not listed. Calls of active or inactive are those of the source. Unless noted, the call rests on the fitted dose curve; in most records, active means well fitted curve in the direction sought with a large enough effect; inconclusive means small, poorly fitted or top-dose-only effect, or another doubt; inactive means no such curve, though single readings can be large; an effect the other way counts as inactive or inconclusive.

Key:
[1] = NCATS anti-infectives library activity on HEK293 viability as a counter-qHTS vs the C. elegans viability qHTS (AID 1745854); details: HEK293 viability counter-screen; series mostly up to 41.8 µM;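 further: HEK293 cells exposed to compounds for 24 hr before the viability read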
In short: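 Compounds were acoustically plated (several concentrations, 1:5, final up to 41.7 uM), then 1500 HEK293 cells added per well and incubated 24 hr at 37C, 5% CO2. CellTiter-Glo was added and luminescence read after 10 min.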

[2] = NCATS anti-infectives library activity on the primary C. elegans qHTS viability assay (AID 1745855; calls by dose curve); details: C. elegans worm area imaging, day 7; at 41.8 µM (top of the series)
In short: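 Viability read-out is GFP fluorescence of PE254-GFP-FLuc C. elegans, measured by laser cytometry (488 nm) at day 0, 3 and 7. Ten L1 worms per well were incubated 7 days at 21 °C with compounds and bacterial capsules in S medium.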

[3] = target: Metallo-beta-lactamase type 2 (Klebsiella pneumoniae) (UniProt C7C422); test: qHTS to identify inhibitors of the New Delhi Metallo-beta-lactamase (NDM): assay validation screen against the NCATS LOPAC Collection (AID 1794843); details: NDM-1 enzyme, nitrocefin hydrolysis, absorbance 485 nm; series mostly up to 38.4 µM
In short: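 Absorbance at 485 nm from nitrocefin turnover (50 uM solution added), read at plateau, gives the read-out. Compounds in DMSO were incubated first with 2 nM final NDM-1 in pH 7.0 HEPES buffer containing 1 uM ZnSO4 and 0.01% Tween20.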

[4] = target: Glutathione peroxidase 1 (Homo sapiens) (UniProt P07203); test: Primary qHTS Assay for Inhibitors of Recombinant Selenoprotein Glutathione Peroxidase 1 (GPX1) (AID 1845191); details: recombinant GPX1, GR-coupled NADPH fluorescence, 15 min; series mostly up to 48.8 µM; further: nearly all actives have a fitted effect of over 65% in size
In short: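 Recombinant GPX1 (10 nM final) was preincubated with compound for 30 min at room temperature, then reacted with 1 mM GSH, 0.5 mM CHP, 0.5 mM NADPH and 100 nM glutathione reductase; NADPH fluorescence (340/450 nm) was read at 0 and 15 min.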

[5] = target: Phospholipid hydroperoxide glutathione peroxidase GPX4 (Homo sapiens) (UniProt P36969); test: Primary qHTS Assay for Inhibitors of Recombinant Selenoprotein Glutathione Peroxidase 4 (GPX4) (AID 1845192); details: recombinant GPX4, GR-coupled NADPH fluorescence, 15 min; series mostly up to 50 µM; further: nearly all actives have a fitted effect of over 65% in size
In short: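 GR-coupled readout: 100 nM GR, 1 mM GSH, 0.5 mM NADPH; NADPH fluorescence (ex 340/em 450 nm) read at t=0 and after 15 min RT. GPX4 200 nM, preincubated 30 min with compound; substrate 0.5 mM CHP.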

[6] = target: Luciferin 4-monooxygenase (Photinus pyralis) (UniProt P08659); test: Primary firefly luciferase (FLuc) qHTS assay for identification of artifact compounds. (AID 1845220); details: purified firefly luciferase, luminescence, 5 min; series mostly up to 54.1 µM; further: nearly all actives have a fitted effect of over 60% in size; further: potency means the concentration at half of the fitted maximal effect
In short: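 Reaction readout was CCD-imaged luminescence, taken 5 min after adding 10 nM purified firefly enzyme to compound-treated wells holding 10 uM luciferin and ATP in pH 7.6 buffer.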

[7] = tested on: Nanoluciferase (engineered Oplophorus gracilirostris luciferase); test: Primary Nanoluciferase (NLuc) qHTS assay for identification of artifact compounds. (AID 1845222); details: NLuc-conditioned medium, Nano-Glo luminescence, 5 min; series mostly up to 54.1 µM; further: potency means the concentration at half of the fitted maximal effect
In short: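 Concentration-response data were obtained by luminescence after 5 min with Nano-Glo substrate at 1:100. The enzyme was diluted S16 NLuc-expressing cell medium, preincubated with compound for 15 min at RT. Curves were fitted with a 4-parameter Hill model.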

[8] = Primary redox qHTS assay for identification of artifact compounds. (AID 1845223); details: Amplex Red/HRP redox cycling with DTT, fluorescence; series mostly up to 53.8 µM
In short: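 Amplex Red (25 uM) and HRP (250 mU/mL) in HBSS, with compounds for 15 min, then 250 uM DTT for 30 min, room temperature, dark. Fluorescence 525/598 nm read; normalized to DMSO and 10 uM DA3003; Hill fit.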

[9] = Viability counterscreen for antagonist of constitutive androstane receptor (CAR) against the NCATS DSHEA and TCM libraries (AID 1794837); details: CAR reporter cell line viability counterscreen, qHTS; series mostly up to 40 µM;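 further: compound exposure lasted 24 h before viability reading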
In short: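 HepG2-CYP2B6-hCAR cells (2,500/well) were allowed to attach for 5 h, then exposed to compounds with 48 uM CITCO for 24 h at 37C. Viability was read by CellTiter-Fluor fluorescence after 1 h.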

[10] = Viability counterscreen for agonist of constitutive androstane receptor (CAR) against the NCATS DSHEA and TCM libraries (AID 1794838); details: HepG2 cell viability counterscreen, CAR agonist assay, co-treated with 0.75 µM CAR antagonist; series mostly up to 40 µM
In short: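 HepG2-CYP2B6-hCAR cells (2,500/well) attached 5 h, then got compounds plus 0.75 uM PK11195 final. After 24 h at 37C, viability read by CellTiter-Fluor fluorescence (Ex/Em 405/540 nm).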

[11] = target: Nuclear receptor subfamily 1 group I member 3 (Homo sapiens) (UniProt Q14994); test: Primary qHTS for agonist of constitutive androstane receptor (CAR) against the NCATS DSHEA and TCM libraries (AID 1794839); details: CAR agonist reporter cells, qHTS luminescence, CAR antagonist co-added at 0.75 µM; series mostly up to 40 µM;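 further: HepG2 cells expressing human CAR with a CYP2B6 reporter plus PK11195 antagonist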
In short: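 HepG2-CYP2B6-hCAR cells (2,500/well) were attached for 5 h, then treated for 24 h at 37 °C with compounds plus 0.75 µM PK11195. Luciferase luminescence (ONE-Glo) was read, with CellTiter-Fluor viability (Ex/Em 405/540 nm).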

[12] = HepG2 viability counterscreen (readout 2: ATP content) against the NCATS DSHEA and TCM libraries (AID 1794840); details: ATP content luminescence; series mostly up to 27.3 µM;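 further: HepG2 cells exposed to substances for about 24 h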
In short: (§1)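 HepG2 cells (1,000 cells/well) attached ~4 h, then treated ~24 h at 37C with substances. Protease activity read by GF-AFC (25 uM final, 30 min, Ex/Em 380/510 nm); ATP content then by CellTiter-Glo luminescence.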

[13] = HepG2 viability counterscreen (readout 1: protease activity) against the NCATS DSHEA and TCM libraries (AID 1794841); details: qHTS concentration series; series mostly up to 27.3 µM;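 further: cells exposed to compounds for about 24 h before the protease read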
In short: as §1

[14] = target: Cytochrome P450 3A4 (Homo sapiens) (UniProt P08684); test: qHTS for inhibitors of CYP3A4 against the NCATS DSHEA and TCM libraries (AID 1919971); details: recombinant CYP3A4 enzyme activity, luminescence qHTS; series mostly up to 34.1 µM;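 further: inhibition lowers luminescence from luciferin made by CYP3A4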
In short: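 Read-out is luminescence after P450-Glo detection (30 min, RT). Before that: 15 min compound–enzyme preincubation, then 30-45 min reaction with 1x NADPH regeneration solution, substrate concentration isoform-specific.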

[15] = target: Cytochrome P450 2D6 (Homo sapiens) (UniProt P10635); test: qHTS for inhibitors of CYP2D6 against the NCATS DSHEA and TCM libraries (AID 1919972); details: CYP2D6 enzymatic inhibition, luminescence qHTS; series mostly up to 34.1 µM
In short: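 Luminescent P450-Glo read-out of CYP2D6 turnover of a luciferin substrate after NADPH-driven reaction of 30-45 min at room temperature. Compounds were first preincubated 15 min with enzyme at titrated concentrations; quinidine was the intraplate control.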

[16] = target: Catechol O-methyltransferase (Homo sapiens) (UniProt P21964); test: Confirmatory Screen for Target Class Profiling of Small Molecule Inhibitors of Methyltransferases (AID 1745852); details: MTase-Glo luminescence, SAH detection, recombinant enzyme; measured here: COMT max response; stronger effect = lower value
[17] = target: Guanidinoacetate N-methyltransferase (Homo sapiens) (UniProt Q14353); test: as above; details: MTase-Glo luminescence, SAH detection, recombinant enzyme; at 57.3 µM (top of the series)
[18] = target: Nicotinamide N-methyltransferase (Homo sapiens) (UniProt P40261); test: as above; details: MTase-Glo luminescence, SAH detection, recombinant enzyme; measured here: NNMT max response; stronger effect = lower value
[19] = target: Phenylethanolamine N-methyltransferase (Homo sapiens) (UniProt P11086); test: as above; details: MTase-Glo luminescence, SAH detection, recombinant enzyme; measured here: PNMT max response; stronger effect = lower value
[20] = Primary fluorescence-based thiol-reactive (MSTI) qHTS assay for identification of artifact compounds. (AID 1845221); details: MSTI thiol-reactivity probe, 1 h; series mostly up to 53.8 µM; further: nearly all actives have a fitted effect of over 65% in size; further: potency means the concentration at half of the fitted maximal effect
In short: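 Compounds were incubated 1 h at room temperature in the dark with the MSTI probe (4 uM) in PBS pH 7.4, 2% DMSO. Signals were normalized between Acetyl-MSTI and MSTI.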

Sequence of Glutathione peroxidase 1 (Homo sapiens) (P07203 whole entry, looked up): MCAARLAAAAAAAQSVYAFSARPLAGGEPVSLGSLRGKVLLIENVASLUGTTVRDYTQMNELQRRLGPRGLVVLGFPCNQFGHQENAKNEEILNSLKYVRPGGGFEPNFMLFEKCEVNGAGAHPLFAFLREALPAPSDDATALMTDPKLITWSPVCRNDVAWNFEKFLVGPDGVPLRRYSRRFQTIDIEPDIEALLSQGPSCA
Sequence of Metallo-beta-lactamase type 2 (Klebsiella pneumoniae) (C7C422 whole entry, looked up): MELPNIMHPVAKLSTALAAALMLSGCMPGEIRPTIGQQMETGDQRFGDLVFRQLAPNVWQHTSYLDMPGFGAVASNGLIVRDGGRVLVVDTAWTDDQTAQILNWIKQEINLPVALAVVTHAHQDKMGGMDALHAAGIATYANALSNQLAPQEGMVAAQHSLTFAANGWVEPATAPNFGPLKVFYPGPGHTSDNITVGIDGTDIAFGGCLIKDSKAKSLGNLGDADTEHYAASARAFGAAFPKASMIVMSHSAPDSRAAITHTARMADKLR
Sequence of Phospholipid hydroperoxide glutathione peroxidase GPX4 (Homo sapiens) (P36969 whole entry, looked up): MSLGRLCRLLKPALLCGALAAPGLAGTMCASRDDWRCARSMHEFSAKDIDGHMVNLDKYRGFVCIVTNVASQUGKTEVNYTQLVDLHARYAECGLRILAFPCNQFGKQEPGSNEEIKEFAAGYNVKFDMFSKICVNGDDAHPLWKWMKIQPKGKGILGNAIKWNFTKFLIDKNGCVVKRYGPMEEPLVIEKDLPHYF
Sequence of Nicotinamide N-methyltransferase (Homo sapiens) (P40261 whole entry, looked up): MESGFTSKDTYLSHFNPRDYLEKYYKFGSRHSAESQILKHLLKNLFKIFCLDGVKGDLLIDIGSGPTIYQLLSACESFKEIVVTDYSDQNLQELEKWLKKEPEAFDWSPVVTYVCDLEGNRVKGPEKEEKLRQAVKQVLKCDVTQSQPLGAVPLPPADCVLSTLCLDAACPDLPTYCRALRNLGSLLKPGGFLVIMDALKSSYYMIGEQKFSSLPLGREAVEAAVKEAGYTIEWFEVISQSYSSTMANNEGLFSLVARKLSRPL
Sequence of Phenylethanolamine N-methyltransferase (Homo sapiens) (P11086 whole entry, looked up): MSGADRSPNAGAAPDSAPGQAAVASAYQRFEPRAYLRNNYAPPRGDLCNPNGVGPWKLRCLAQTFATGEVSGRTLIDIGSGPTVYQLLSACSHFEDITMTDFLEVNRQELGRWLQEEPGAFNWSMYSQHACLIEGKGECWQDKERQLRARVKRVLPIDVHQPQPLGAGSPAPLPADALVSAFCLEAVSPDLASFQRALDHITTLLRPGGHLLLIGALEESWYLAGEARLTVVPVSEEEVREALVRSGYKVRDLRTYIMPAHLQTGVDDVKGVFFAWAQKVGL
Sequence of Nuclear receptor subfamily 1 group I member 3 (Homo sapiens) (Q14994 whole entry, looked up): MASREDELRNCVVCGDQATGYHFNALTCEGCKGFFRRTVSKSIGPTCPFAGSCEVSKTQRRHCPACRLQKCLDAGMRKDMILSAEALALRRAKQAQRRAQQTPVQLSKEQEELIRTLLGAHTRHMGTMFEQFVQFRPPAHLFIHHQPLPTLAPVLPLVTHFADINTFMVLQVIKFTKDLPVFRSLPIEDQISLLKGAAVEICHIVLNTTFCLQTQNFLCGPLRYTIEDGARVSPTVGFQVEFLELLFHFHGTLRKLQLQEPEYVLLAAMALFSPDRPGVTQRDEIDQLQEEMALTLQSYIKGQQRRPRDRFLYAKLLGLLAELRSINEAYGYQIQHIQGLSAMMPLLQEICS
Sequence of Cytochrome P450 3A4 (Homo sapiens) (P08684 whole entry, looked up, canonical isoform): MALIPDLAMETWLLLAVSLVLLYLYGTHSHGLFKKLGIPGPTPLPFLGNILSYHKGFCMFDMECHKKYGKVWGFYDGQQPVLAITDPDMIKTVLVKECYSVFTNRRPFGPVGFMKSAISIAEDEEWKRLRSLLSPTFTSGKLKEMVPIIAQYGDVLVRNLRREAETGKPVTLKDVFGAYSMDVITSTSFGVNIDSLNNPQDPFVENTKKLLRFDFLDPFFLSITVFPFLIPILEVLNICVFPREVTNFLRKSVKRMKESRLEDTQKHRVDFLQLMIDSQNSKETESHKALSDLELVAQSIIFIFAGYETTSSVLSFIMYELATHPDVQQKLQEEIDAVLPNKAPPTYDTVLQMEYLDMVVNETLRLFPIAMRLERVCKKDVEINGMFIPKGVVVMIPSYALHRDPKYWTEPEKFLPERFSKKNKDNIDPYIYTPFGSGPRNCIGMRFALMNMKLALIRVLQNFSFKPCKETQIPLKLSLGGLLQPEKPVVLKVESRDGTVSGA
Sequence of Cytochrome P450 2D6 (Homo sapiens) (P10635 whole entry, looked up): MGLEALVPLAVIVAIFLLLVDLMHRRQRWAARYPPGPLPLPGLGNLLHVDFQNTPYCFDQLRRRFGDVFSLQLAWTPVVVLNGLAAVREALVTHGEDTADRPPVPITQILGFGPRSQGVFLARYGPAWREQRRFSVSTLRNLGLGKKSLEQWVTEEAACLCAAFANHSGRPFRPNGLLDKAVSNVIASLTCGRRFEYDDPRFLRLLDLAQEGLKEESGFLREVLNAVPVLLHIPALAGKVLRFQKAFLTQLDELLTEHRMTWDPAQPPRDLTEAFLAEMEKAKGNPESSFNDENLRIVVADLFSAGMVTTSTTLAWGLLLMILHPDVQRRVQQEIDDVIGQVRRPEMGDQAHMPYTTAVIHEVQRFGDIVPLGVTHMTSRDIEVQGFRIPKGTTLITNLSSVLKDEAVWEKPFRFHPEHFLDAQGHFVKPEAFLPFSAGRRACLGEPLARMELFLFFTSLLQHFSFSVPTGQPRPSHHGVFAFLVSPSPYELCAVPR
Sequence of Catechol O-methyltransferase (Homo sapiens) (P21964 whole entry, looked up): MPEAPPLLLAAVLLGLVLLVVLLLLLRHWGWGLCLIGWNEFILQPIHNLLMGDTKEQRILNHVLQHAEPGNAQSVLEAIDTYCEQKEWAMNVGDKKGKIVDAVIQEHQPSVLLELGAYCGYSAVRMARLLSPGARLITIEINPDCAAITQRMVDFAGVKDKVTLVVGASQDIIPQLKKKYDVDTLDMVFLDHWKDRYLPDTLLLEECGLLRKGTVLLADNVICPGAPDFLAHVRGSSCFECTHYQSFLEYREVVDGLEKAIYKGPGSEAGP

Clc1ccc2c(c1)N=C(N1CCNCC1)c1ccccc1N2
inactive: Potency [1] | outcome [2] | outcome [3] | Potency [4] | Potency [5] | Potency [6] | Potency [7] | outcome [8]

O=[N+]([O-])c1ccc(-c2nc(-c3ccc(F)cc3)c(-c3ccncc3)[nH]2)cc1
inactive: outcome [3] | Potency [4] | Potency [5] | Potency [6] | Potency [7] | outcome [8]

C[N+](C)(C)CCO
inactive: outcome [9] | outcome [10] | outcome [11] | outcome [12] | outcome [13] | outcome [3] | Potency [4] | Potency [5] | outcome [14] | outcome [15]

CC(C)N(CCC(=O)c1ccc2ccccc2c1)Cc1ccccc1
3.44%: activity [16]
active: Potency [7] 1.2 µM
9.33%: activity change, negative = inhibition [17]
inactive: outcome [3] | Potency [4] | Potency [5] | Potency [6] | Potency [20] | outcome [8]
4.13%: activity [19]
-17.4%: activity [18]

Cc1ccc(C(=O)Oc2ccc(C(O)CNC(C)(C)C)cc2OC(=O)c2ccc(C)cc2)cc1 (stereo not drawn)
inactive: Potency [4]

Fc1ccc(C(c2ccc(F)cc2)N2CCNCC2)cc1
inactive: Potency [4]

COc1cccc2c1[C@@H]1CN(CCCCn3c(=O)[nH]c4c(sc5ncc(-c6ccccc6)nc54)c3=O)C[C@@H]1CO2
inactive: outcome [3] | Potency [4] | Potency [5]

CN(C)CCCOC1(Cc2ccccc2)CCCCCC1
inactive: Potency [4] | Potency [5]

CC(C)=CCC/C(C)=C/CC/C(C)=C/CCC(=O)OC/C=C(\C)CCC=C(C)C
inactive: Potency [4] | Potency [5]

C[C@H]1C[C@H]2[C@@H]3CCC4=CC(=O)C=C[C@]4(C)[C@H]3C(=O)C[C@]2(C)[C@@]1(O)C(=O)CO
inactive: Potency [4] | Potency [5]

COc1cc(C(=O)OC(COCCC(C)C)CN2CCOCC2)cc(OC)c1OC (stereo not drawn)
inactive: Potency [4] | Potency [5] | Potency [6] | Potency [20] | Potency [7] | outcome [8]

O=C(O)CNC(=O)CNC(=O)CNC(=O)CSC(=O)c1ccccc1
inactive: Potency [4] | Potency [5] | Potency [6] | Potency [20] | Potency [7] | outcome [8]

CC(=O)Nc1ccn(C2COC(COC(=O)c3ccccc3)O2)c(=O)n1 (stereo not drawn)
inactive: Potency [4] | Potency [5] | Potency [6] | Potency [20] | Potency [7] | outcome [8]

CCc1cc(S(=O)(=O)O)c2cc(C(C)C)cccc1-2
inactive: Potency [4] | Potency [5] | Potency [6] | Potency [7] | outcome [8]
active: Potency [20] 844 nM

O=C(CCOCCOCCOCCOCCC(=O)Nc1c(I)cc(I)c(C(=O)O)c1I)Nc1c(I)cc(I)c(C(=O)O)c1I
inactive: Potency [4] | Potency [5]

CCC(=O)Oc1ccc2c(c1)CC[C@@H]1[C@@H]2CC[C@@]2(C)[C@H]1C[C@@H](OC(=O)CC)[C@@H]2OC(=O)CC
inactive: Potency [4] | Potency [5]

O=C1[C@@H]2[C@H]3CC[C@H](C3)[C@@H]2C(=O)N1CCCCN1CCN(c2ncccn2)CC1
inactive: Potency [4] | Potency [5] | Potency [6] | Potency [20] | Potency [7] | outcome [8]

NS(=O)(=O)c1cc(C(=O)NN2C[C@H]3[C@H]4CCC(C4)[C@H]3C2)ccc1Cl
inactive: Potency [4] | Potency [5]

CCCCCOc1ccccc1/C(=C\SC)n1ccnc1
inactive: Potency [4] | Potency [5]

CCN(CC)CCOc1ccc(/C(=C(\Cl)c2ccccc2)c2ccccc2)cc1
inactive: Potency [4] | Potency [5] | Potency [6] | Potency [20] | Potency [7] | outcome [8]

CCC(=O)O[C@H]1[C@H](O[C@@H]2[C@@H](C)[C@H](O[C@H]3C[C@@](C)(OC)[C@@H](O)[C@H](C)O3)[C@@H](C)C(=O)O[C@H](CC)[C@@](C)(O)[C@H](O)[C@@H](C)C(=O)[C@H](C)C[C@@]2(C)O)O[C@H](C)C[C@@H]1N(C)C
inactive: Potency [4] | Potency [5]

CCCCC(=O)OCC(=O)[C@H]1[C@H](C)C[C@H]2[C@@H]3C[C@H](F)C4=CC(=O)C=C[C@]4(C)[C@@]3(F)[C@@H](O)C[C@@]21C
inactive: Potency [4] | Potency [5]

CCCCCC(=O)O[C@]1(C(C)=O)CC[C@H]2[C@@H]3CCC4=CC(=O)CC[C@]4(C)[C@H]3CC[C@@]21C
inactive: Potency [4] | Potency [5]

CO[C@]1(NC(=O)CSC(F)F)C(=O)N2C(C(=O)O)=C(CSc3nnnn3CCO)CO[C@H]21
inactive: Potency [4] | Potency [5] | Potency [6] | Potency [20] | Potency [7] | outcome [8]

O=C1CC[C@H](C(=O)N2CCCCC2)N1
inactive: Potency [4] | Potency [5] | Potency [6] | Potency [20] | Potency [7] | outcome [8]

CC(C)(C)NCC(O)COc1ccccc1OCC1CCCO1 (stereo not drawn)
inactive: Potency [4] | Potency [5]

O=C(Nc1ccc(Cl)cc1)Nc1ccc(Cl)c(Cl)c1
inactive: Potency [4] | Potency [5]

CC(C(=O)O)c1ccc(/C=C2\CCCCC2=O)cc1 (stereo not drawn)
inactive: Potency [4] | Potency [5] | Potency [20] | Potency [7] | outcome [8]
active: Potency [6] 23.9 µM
